Measured values as given in PubChem BioAssay AID624330 (Southern Research Specialized Biocontainment Screening …, 2012).
Among all 340,000 compounds or so, about 2,100 (0.62%) were called active.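 How the source made its calls: active means first-screen hits whose inhibition reached a set limit at any dose in the follow-up dose series; inconclusive means inhibition above the set first-screen limit but never retested; inactive means the rest.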 Only a sample is shown. Entries with a potency or affinity are not part of this list.

Target: Rac GTPase-activating protein 1 (Homo sapiens) (UniProt Q9H0H5)
Assay: blockers of MgcRacGAP-driven Rac1 GTP hydrolysis – biochemical, ADP Hunter fluorescence, primary and confirmatory, confirmation (AID 624330);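 further: fluorescence reports GDP produced by GAP-driven GTP hydrolysis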
Details: MgcRacGAP-stimulated Rac1 GTP hydrolysis, at 30 µM, stronger effect = higher value, GST-tagged Rac1 F28L mutant substrate

Chain of Rac GTPase-activating protein 1 (Homo sapiens) (Q9H0H5 whole entry, looked up): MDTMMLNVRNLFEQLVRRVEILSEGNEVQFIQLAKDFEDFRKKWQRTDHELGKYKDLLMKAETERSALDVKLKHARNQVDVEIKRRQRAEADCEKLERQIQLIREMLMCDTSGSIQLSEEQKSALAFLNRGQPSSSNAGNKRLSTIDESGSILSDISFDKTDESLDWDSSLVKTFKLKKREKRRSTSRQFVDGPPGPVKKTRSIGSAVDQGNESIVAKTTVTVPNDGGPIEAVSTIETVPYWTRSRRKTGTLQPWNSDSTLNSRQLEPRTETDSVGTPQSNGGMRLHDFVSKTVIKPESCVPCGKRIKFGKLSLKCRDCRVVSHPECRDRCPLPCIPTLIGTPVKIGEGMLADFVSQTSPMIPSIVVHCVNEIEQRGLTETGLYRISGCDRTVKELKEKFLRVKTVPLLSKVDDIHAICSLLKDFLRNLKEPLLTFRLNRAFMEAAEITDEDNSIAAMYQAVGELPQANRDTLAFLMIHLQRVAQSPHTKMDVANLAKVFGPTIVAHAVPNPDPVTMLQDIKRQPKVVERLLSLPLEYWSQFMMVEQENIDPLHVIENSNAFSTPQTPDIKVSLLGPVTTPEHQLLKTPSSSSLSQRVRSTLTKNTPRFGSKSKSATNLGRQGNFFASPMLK

inhibition, inactive:
CCOc1ccc(/C=N/Nc2ccc(C(F)(F)F)cc2[N+](=O)[O-])cc1O 13.1%, O=C(CCc1nc2ccccc2c(=O)[nH]1)Nc1ccc(F)c([N+](=O)[O-])c1 2.61%, Clc1ccc(C2=Nc3cc(Cl)ccc3OC2)cc1 12.9%, CCC1=Nc2cc(C(=O)O)ccc2Sc2ccc(Cl)cc21 6.46%, CCOc1ccc2nc(SCC(=O)NCc3ccc(OC)cc3)[nH]c2c1 6.56%, Cc1ccc2c(c1)N(C(=O)CCC(=O)N1CCN(c3ccccc3)CC1)CCO2 11.2%, COc1ccc(/C=N\NC(=O)CNC(=O)C2COc3ccccc3O2)cc1[N+](=O)[O-] (centres undefined) 5.39%, COc1ccc(/C=N/NC(=O)CNC(=O)C2COc3ccccc3O2)cc1OC (centres undefined) 6.43%, O=C(CNC(=O)C1COc2ccccc2O1)N/N=C\c1cccc(O)c1 (centres undefined) 3.96%, CCN(CC)c1ccc(/C=N/NC(=O)CNC(=O)C2COc3ccccc3O2)c(O)c1 (centres undefined) 5%, CCOC(=O)N1CCN(C(=O)COC(=O)c2cc(C)ccc2C)CC1 -2.55%, CCOc1ccccc1NC(=O)CN(c1ccc(C)cc1)S(=O)(=O)c1c(C)n[nH]c1C 0.88%, Cc1cc(C(=O)O)ccc1NCc1ccncc1 7.32%, COCCN(CC(=O)NC1CCCCC1)C(=O)CCCC(=O)Nc1ccccn1 -5.13%, COC(=O)c1ccc(C(=O)OC)c(NC(=S)N2CCCCC2C)c1 (centres undefined) 8.35%, O=C(CN1CCN(c2ccccc2)CC1)NC(=O)NCc1ccco1 5.31%, Cc1ccc(NC(=O)NC(=O)CN2CCC(C(N)=O)CC2)c(C)c1 -2.71%, O=C(CN1CCN(c2ccc(F)cc2)CC1)NC(=O)NCc1ccco1 -4.47%, COc1ccc(N2CCN(CC(=O)Nc3ccc(C)cc3Br)CC2)cc1 -18.4%, Cc1ccccc1NC(=O)c1ccccc1NC(=O)c1ccco1 4.69%, Cn1cccc1C(=O)OCc1ccc(F)cc1 5.26%, Cc1ccn2c(C(=O)N/N=C/c3ccc(Cl)cc3)c(C)nc2c1 8.94%, COc1ccc(OC)c(/C=N\NC(=O)c2c(C)nc3cc(C)ccn23)c1 -1.68%, Cc1nc2ccccn2c1C(=O)N/N=C/c1ccc(F)cc1 6.23%, COc1ccc(/C=N/NC(=O)c2c(C)nc3ccccn23)cc1[N+](=O)[O-] 0.27%, CN(CC1CCOCC1)C(=O)CC1C(=O)NCCN1Cc1cccc(Oc2ccccc2)c1 (centres undefined) -8.59%, O=C(CSc1nnc(CNC(=O)c2c(F)cccc2F)o1)NCCc1ccccc1 6.85%, CCN1C(=O)[C@@H]2[C@H](C1=O)[C@@H]1C(=O)Nc3ccccc3C(=O)N1[C@@H]2c1ccc(OC)cc1 3.37%, O=C(Nc1ccccc1C(=O)NCCc1ccccc1)c1cnccn1 8.13%, N#Cc1cc(-c2ccccc2)cnc1Sc1ccccc1 -2.07%, CCN(CC)CCCNC(=O)Cc1c(C(=O)O)n(C)c2ccccc12 7.17%, CC(=O)c1ccc(N2CCN(CC(O)COC(c3ccccc3)c3ccccc3C)CC2)cc1 (centres undefined) 12.8%, Cc1ccccc1C(OCC(O)CN1CCC(C(N)=O)CC1)c1ccccc1 (centres undefined) 6.34%, OC(COC(c1ccccc1)c1ccccc1)CN1CCCCC1 (centres undefined) 6.55%, CCOC(=O)N1CCN(CC(c2ccccc2)c2ccccc2)CC1 20.9%, c1ccc(C(CN2CCOCC2)c2ccccc2)cc1 14.5%, CCN1CCN(CC(O)COC(c2ccccc2)c2ccccc2)CC1 (centres undefined) 0.21%, Cc1nnsc1C(=O)Nc1ccc(S(=O)(=O)N2CCCC(C)C2)cc1 (centres undefined) -21.6%, Cc1cc([N+](=O)[O-])nn1CC(=O)NCc1ccc(Cl)cc1 0.89%, COC(=O)Cc1c(OC)ccn(CCc2c[nH]c3ccccc23)c1=O 8.25%, CN1C(=O)C(C)(C)c2cc(S(=O)(=O)N3CCCC(C(=O)NCc4ccc(F)cc4)C3)ccc21 (centres undefined) 17.2%, CCC(CC)C(=O)Nc1ccc(C(=O)Nc2cc(C)on2)cc1 5%, COc1ccc(CNC(=O)C(=O)NCC2OCCCN2S(=O)(=O)c2cccs2)cc1 (centres undefined) 8.22%, N#CC1=C(N)OC(c2ccccc2)=C(C#N)C1c1ccc2c(c1)OCO2 (centres undefined) -0.39%, COc1cc(C2Nn3c(nnc3-c3ccccc3OC)S2)ccc1O (centres undefined) 3.42%, CC(C)Cc1ccc(C(=O)NCCOc2ccccc2)o1 5.6%, CNC(=O)c1c(NC(=O)c2ccc(S(=O)(=O)N3CC(C)OC(C)C3)cc2)sc2c1CCN(C(C)C)C2 (centres undefined) 11.2%, Cc1ccc(C(=O)NCC(=O)Nc2ncccc2C)s1 -8.48%, Cc1ccc(C(=O)Nc2ccncc2)cc1S(=O)(=O)N1CCOCC1 5.06%, CCOc1ccc(CCN2C(=S)N([C@@H](CC(C)C)CN3CCCC3CN3C(=S)NC[C@@H]3Cc3ccc(O)cc3)C[C@@H]2Cc2ccccc2)cc1 (some centres undefined) -2.29%, C[C@H](CO)N1C[C@H](C)[C@@H](CN(C)C(=O)c2ccccc2)OCc2cnnn2CCCC1=O 16.3%, Oc1ccccc1N=Cc1ccc[nH]1 16.7%, O=C(Nc1ccccc1O)c1ccc([N+](=O)[O-])cc1 6.91%, O=C(CN1CCOCC1)Nc1ccc(-c2nc3ccccc3[nH]2)cc1 10.7%, CC(C)C[C@@H](C(=O)O)N(Cc1cccc(CN([C@@H](CC(C)C)C(=O)O)S(C)(=O)=O)c1)S(C)(=O)=O 9.29%, CC1=C(C(=O)Nc2ccccc2C)C2(CCCC2)C(C(N)=O)C(=O)N1 (centres undefined) -3.29%, CCOC(=O)c1cnc2c(-c3ccccc3)cnn2c1C 8.8%, CCNC(=O)CSC1=N/C(=C\c2ccc(O)c(OCC)c2)C(=O)N1c1ccc(OC(F)F)cc1 7.81%, NC(=O)CSC1=N/C(=C\c2ccco2)C(=O)N1c1ccc(OC(F)F)cc1 9.08%
